This is a sample that favours compounds with a hit; in the whole collection about 12% have one here.
JMJD2A Tudor – JMJD2A Tudor domain (human) inhibition; AlphaScreen JMJD2A-Tudor / H3K4me3 peptide binding; Potency, µM (top dose mostly 114 µM), inactives show at the top dose activity change, negative = inhibition, hits mostly inhibitors; actives 4.4% (n = 390,000); AID 504339; also: % is scaled to controls: 0 for no effect and ±100 for the full control effect; nearly all actives have a fitted effect of over 50% in size
BAZ2B block – inhibitors of human BAZ2B bromodomain. Potency, µM (doses to about 114 µM), for the others: top-dose activity change, negative = inhibition, usual class: inhibitors. actives 4.4% (n = 360,000). AID 504333. Q9UIF8. AlphaScreen BAZ2B-H3K14Ac peptide displacement; also: % is scaled to controls: 0 for no effect and ±100 for the full control effect; nearly all actives have a fitted effect of over 60% in size
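AlphaScreen displacement of biotin-H3(5-23)K14Ac peptide (50 nM final) from BAZ2B (50 nM final) in PBS pH 7.4, 0.01% Tween-20; complex preformed 30 min RT, then compounds (top 110 uM) 30 min RT, beads 20 min dark.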
Sfp PPTase inh – inhibitors of Bacillus subtilis Sfp phosphopantetheinyl transferase. actives 3.5% (n = 310,000). Biochemical Sfp PPTase activity, qHTS. Potency, µM, for inactives: largest response in the series, negative = inhibition, hits mostly inhibitors. Q9F4F7. AID 1490;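 also: the enzyme is Sfp with the accession as filed and its product quenches rhodamine fluorescence; 0% = enzyme reaction without inhibitor and -100% = no enzyme wells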
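After 15 min at room temperature with compound, 15 nM Sfp received 5 uM rhodamine-CoA plus 12.5 uM BHQ-2-ybbR (50 mM Hepes pH 7.6, 10 mM MgCl2). Rate came from the fluorescence difference over 30 min, ex 525/em 598 nm.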
G9a inh – inhibitors of human histone lysine methyltransferase G9a; G9a H3K9 monomethylation, AlphaScreen, 2 h; Potency, µM (series often up to 102 µM), for the others: at the top dose activity, negative = inhibition, hits mostly inhibitors; actives 8.8% (n = 350,000); also: % is scaled to controls: 0 for no effect and ±100 for the full control effect; nearly all actives have a fitted effect of over 75% in size
Target sequence (Q96KQ7 913-1193 limits assumed): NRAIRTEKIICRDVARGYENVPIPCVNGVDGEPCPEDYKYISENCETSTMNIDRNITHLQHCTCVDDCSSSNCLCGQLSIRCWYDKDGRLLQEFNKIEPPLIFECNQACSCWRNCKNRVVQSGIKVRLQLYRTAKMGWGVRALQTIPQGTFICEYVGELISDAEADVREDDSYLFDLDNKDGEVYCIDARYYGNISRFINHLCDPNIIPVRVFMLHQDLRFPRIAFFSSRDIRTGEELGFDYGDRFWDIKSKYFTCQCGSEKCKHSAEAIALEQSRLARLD
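G9a (20 nM) preincubated 15 min RT with compounds, then 500 nM biotinylated H3K9 peptide and 20 uM SAM added; 2 h RT reaction. Monomethyl-H3K9 product detected by AlphaScreen with anti-H3K9me1 antibody, streptavidin donor and anti-rabbit IgG acceptor beads.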
HP1b binding inh – HP1-beta chromodomain-methylated histone interaction inhibition; P83916; AlphaScreen HP1-beta / biotin-H3K9me3 peptide binding; Potency, µM (top dose mostly 114 µM), without a hit: top-dose activity change, negative = inhibition, usual class: inhibitors; actives 0.56% (n = 390,000); also: nearly all actives have a fitted effect of over 70% in size
Target sequence (P83916 whole entry, looked up): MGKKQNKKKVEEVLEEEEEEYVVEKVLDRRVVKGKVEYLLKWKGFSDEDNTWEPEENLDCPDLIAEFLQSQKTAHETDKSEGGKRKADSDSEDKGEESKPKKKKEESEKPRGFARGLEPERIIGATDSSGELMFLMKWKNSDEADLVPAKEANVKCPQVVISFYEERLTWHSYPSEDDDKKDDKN
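HP1-beta protein (50 nM final) preincubated 30 min at room temperature with biotinylated H3(1-18)K9me3 peptide (50 nM) in PBS pH 7.4, 0.01% Tween-20, then compound added for 30 min. AlphaScreen streptavidin donor/nickel chelate acceptor beads (10 ug/mL final), 30 min dark, luminescence read.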
Starred values were filed as active, the others as inactive; ? = inconclusive; · = no result shown; ! = repeats disagree; [ ] = dose if it differs, or a comment. Calls follow the shape of the dose curve; as a rule, active = well fitted curve in the direction sought with a large enough effect; inconclusive = small, poorly fitted or top-dose-only effect, or another doubt; inactive = no such curve, though single readings can be large; an effect the other way counts as inactive or inconclusive. Potency is read from the fitted curve at half-maximal effect.

SMILES | JMJD2A Tudor | BAZ2B block | Sfp PPTase inh | G9a inh | HP1b binding inh
O=C(c1ccccc1)c1ccc2nc(-c3ccco3)c(-c3ccco3)nc2c1 | 13µM* | 14µM* | 7.1µM* | 3.2µM* | 16µM*
Fc1ccc(C(Nc2ccccn2)c2c[nH]c3ccccc23)cc1 (stereo not drawn) | ? | -20% | -12% | 40µM* | -11%
CCOC(=O)c1sc(/N=C/c2ccc(O)cc2O)cc1C | ? | -36% | 0% | 22µM* | 0%
Cc1ccc(-c2nc(NC(=O)CSc3cc(C)c4ccccc4n3)ns2)cc1 | ? | 10µM*! | 2% | 35µM* | -14%
COc1cc(CC(=O)Nc2ccc(S(=O)(=O)N(C)C)cc2)cc(OC)c1OC | -9% | 26% | -28% | 50µM* | 38%
COc1ccc(OC)c(C2N=C(N)Nc3nc4ccccc4n32)c1 (stereo not drawn) | -12% | -15% | · | 1%[59 µM] | 21%
Cc1ccc(Nc2cccccc2=O)cc1 | ? | -11% | 8% | -11% | -24%
O=C(Nc1ccc(F)cc1)C(c1ccccc1)N1CCN(CC(=O)N2CCOCC2)CC1 (stereo not drawn) | -6% | 6% | · | 10µM* | 25%
CC(OC(=O)c1cccc(-n2cnnn2)c1)C(=O)Nc1ccc(F)cc1 (stereo not drawn) | -10% | -4% | 1% | -5%[12.7 µM] | 38%
COc1cc(Br)c(C(=O)c2nccc3cc(OC)c(OC)cc23)cc1OC | 45µM* | ? | 6% | -19% | 2%
Cc1cc(C)c2c(c1)c(C)cc1nnc(SCC(=O)c3cccs3)n12 | ? | 1% | 16% | 3.2µM* | 6%
COc1ccc(OC)c(-n2nnnc2SCC(=O)N2CCN(C(=O)c3ccco3)CC2)c1 | 20µM* | -19% | 14% | ? | -22%
Cc1[nH]n(-c2ccccc2)c(=O)c1/C=N/NC(=O)COc1ccccc1[N+](=O)[O-] | 79µM* | 79µM* | 21% | 2%[59 µM] | 15%
CCC(=C(c1ccc(OC)cc1)c1ccc(OC)cc1)c1cn(CC(O)CN(CCO)CCO)c2ccccc12 (stereo not drawn) | 45µM* | 35µM* | ? | 40µM* | -6%
NC(=O)C1CCN(C(=S)NCc2ccc3c(c2)OCO3)CC1 | 6% | -2% | 8% | -10% | 33%
CCn1c(=S)[nH]c2ccccc21 | 79µM* | -22% | -9% | 2.8µM* | 1%
CCOC(=O)c1c(O)c2c([nH]c1=O)CCCC2 | 7% | -6% | 7% | 15%[2.33 µM] | 28%
O=C(Nc1cccc(Cl)c1)c1ccc(Cn2cc(Cl)cn2)cc1 | -6% | 8% | 23% | 29%[59 µM] | 29%
Cc1ccc(C(=O)NNC(=O)CSc2nc(N)cc(N)n2)cc1 | -17%[57.1 µM] | 3% | 32µM* | -7%[59 µM] | ?
COC(=O)c1c(NC(=O)COc2ccc(Cl)cc2)sc2c1CC(C)(C)NC2(C)C | ? | ? | 56µM* | · | 2%
Cc1cc(/C=N/n2cnnc2)c(C)n1-c1ccc(OCc2ccc(Cl)cc2)cc1 | 45µM* | 79µM* | 45µM* | 40µM* | ?
CCCN(C(=O)COC(=O)CSc1ccc([N+](=O)[O-])cc1)C1CCS(=O)(=O)C1 (stereo not drawn) | 56µM* | -3% | · | 22%[12.7 µM] | ?
CN(C)CCNc1ccc(CO)c2oc3ccc(O)cc3c(=O)c12 | ? | · | · | · | -3%
O=C(NC(c1ccc(Cl)cc1)c1c(O)ccc2ccccc12)c1ccccc1 (stereo not drawn) | -27% | -22% | 21% | -17%[59 µM] | -6%
CN(Cc1ccccc1)C1CC(=O)N(c2ccc(C(=O)O)cc2)C1=O (stereo not drawn) | -13% | 9% | -23% | 3.5µM* | 50%
SMILES | JMJD2A Tudor | BAZ2B block | Sfp PPTase inh | G9a inh | HP1b binding inh
Cc1ccc2c(c1)C(=O)CC1(CCCC1)O2 | 0% | 13% | 2% | -4%[12.7 µM] | 31%
Cc1sc2ncn(/N=C/c3cn(-c4ccccc4)nc3-c3ccccc3)c(=O)c2c1C | -22% | · | · | · | 15%
O=C(O)c1ccc(OCCn2ccnc2)cc1 | ? | 79µM* | 15% | ? | 17%
CC(=O)Nc1ccc(S(=O)(=O)NNc2ccc([N+](=O)[O-])cc2)cc1 | 6.3µM* | 50µM* | 22µM* | 1.3µM* | ?
Cc1c(C)n(CC(O)CN(CCO)CCO)c2ccccc12 (stereo not drawn) | ? | -32% | 11% | -12%[59 µM] | 1%
COc1ccc(NC(C)=[N+](C)CCNS(=O)(=O)c2ccc(Cl)cc2)cc1 | 25µM* | 56µM* | 71µM* | ? | ?
COc1ccc(NC(=O)CN(C)C(C)C(=O)N2CCCCC2)cc1 (stereo not drawn) | 0.89µM* | 22µM* | ? | ? | -50%
CCOc1ccc(NC(=O)CCN2C(=O)C3CCCCC3C2=O)cc1OCC (stereo not drawn) | -21% | -15% | · | 3%[0.501 µM] | 11%
O=C(Nc1ncccc1O)c1ccc2c(c1)OCO2 | 18µM* | ? | · | ? | 12%
CC(=O)N1CCN(CCN=CC2=C(O)CC(c3ccc(Cl)cc3)CC2=O)CC1 (stereo not drawn) | -12% | -6% | 6% | 50µM* | 50%
O=c1[nH]c2ccccc2nc1C(Cl)c1ccccc1 (stereo not drawn) | · | 56µM* | -12% | ? | ·
CC(=NNC(=O)c1ccncc1)c1ccc(Cl)cc1Cl | -10% | · | · | · | 19%[57 µM]
CC(C)c1ccc(/C=c2\sc3n(c2=O)C(N)=C(C#N)C(c2ccc(C(C)C)cc2)C=3C(N)=O)cc1 (stereo not drawn) | -12% | · | · | · | 17%
COc1cc(CNCCNC(=O)c2cccs2)cc(OC)c1OC | 28µM* | 89µM* | -15% | · | -21%
COc1ccc(NC(=O)c2cc3cc(C)ccc3n2C)c(OC)c1 | -11% | -33% | 9% | ? | 20%
CCCCCCCC1=CC2=CC(=O)C(C)(OC(C)=O)C(=O)C2=CN1CCc1ccccc1 (stereo not drawn) | · | ? | -6% | 40µM* | ·
COc1ccc(OC)c2sc(N3CCN(C(=O)c4ccc5ncsc5c4)CC3)nc12 | ? | ? | · | 40µM* | ?
COc1ccc(CC(=O)NC(C)c2nnc(SCC(=O)Nc3ccccc3)n2C)cc1 (stereo not drawn) | -4% | -24% | -4% | -5% | 35%
CC1CCN(c2cc(N3CCC(C)CC3)c([N+](=O)[O-])cc2/C=C(\C#N)c2nn(-c3ccccc3)c(N)c2C#N)CC1 | -27% | -30% | 18% | 10% | -13%
CCOc1ccccc1C(=O)OCC(=O)Nc1ccc(OC(F)F)cc1 | -3% | 6% | -8% | 31%[12.7 µM] | 32%
